Results on 60 molecules are retold here after ChEMBL document CHEMBL3988442, “University of Dundee, Small-Polar-MMV Screening Library” (2021).

In all, about 85,000 compounds went through this assay and about 440 (0.52%) showed an effect of 50% or more. The list comes from a sample in which strong results are over-represented; it also holds similar structures and randomly drawn compounds.

The test is described as follows: In vitro enzyme assay to detect hydrolysis of chlorophenol red-beta-D-[…] directly proportional to the number of Toxoplasma stably expressing beta-galactosidase. The class given is functional, organism-based, Toxoplasma gondii. Also on record: scale not given: in the data most compounds retested in dose-response had high values.

On to `NC(=O)CN(CCCO)Cc1ccccc1`, for which the “Percent Effect” value (50 µM) is -1.308%.
In the case of `CN1CC(NC(=O)CCC(=O)c2cccs2)CCC1=O` (stereo not given), where the note is “50 µM”, the “Percent Effect” value is on record as -1.402%.
Still for that read-out and setting: for `O=C1c2ccc(F)cc2C(=O)N1Cc1ccno1` the value was 5.807%; for `CC(=O)N1CCCCCC1C1CCNCC1` (stereo not given), -20.88%; for `CC(=O)NC1CCNC1` (stereo not given), 26.97%.
Take `Cc1nc(CC(=O)NCCN2CCNC2=O)c(C)s1`: for the setting “50 µM”, the “Percent Effect” value is on record as -2.42%.
As to `O=C(NCCO)c1nnsc1-c1ccc(Cl)cc1`, where the note is “50 µM”, the “Percent Effect” value is reported as -1.39%.
As for `CCCc1nc(C(=O)NCCc2cccnc2)cs1`, where the note is “50 µM”, the “Percent Effect” value was found to be -0.1814%.
For the molecule `CS(=O)(=O)c1ccc(-c2cc(O)cc(CCC3CCCCN3)c2)cc1` (stereo not given), the “Percent Effect” value (10 µM) was 50.66%.
Same read-out and setting: for `COCCCNc1cc(C)nn2cnnc12` the value was 36.97%.
Turning to `Cc1noc(CCCNC(=O)CNC(=O)c2cc3ccccc3[nH]2)n1`, under “10 µM”, the “Percent Effect” value amounted to 4.234%.
For the molecule `CNCC(=O)Nc1cc(Cl)c(OCCOC)c(Cl)c1`, the “Percent Effect” value (50 µM) is -0.6689%.
With `CC(CSc1n[nH]c(-c2ccccn2)n1)CS(C)(=O)=O` (stereo not given), for the setting “50 µM”, the “Percent Effect” value is reported as 14.41%.
Take `CCC(=O)N1CCN(c2nc(C)nc3c(C)nn(C)c23)CC1`: the “Percent Effect” value (10 µM) came out at 56.36%.
On the same count and under the same terms, for `CCC(C)Oc1ccc(CNCCNC(C)=O)cc1Cl` (stereo not given) the value was 19.61%.
For the molecule `Cc1cc(C(=O)N(C)Cc2cccs2)nc(N2CCOCC2)n1`, where the note is “10 µM”, the “Percent Effect” value is -10.44%.
With `CN1CCC(NC(=O)c2ccc3ncccc3c2)C1=O` (stereo not given), for the setting “50 µM”, the “Percent Effect” value is recorded as 1.515%.
The same measure, in the same setting: the value for `CNC(=O)N1CCCCCC1c1ccncc1` (stereo not given) was 14.5%.
In the case of `CCN(CC)c1nc(Nc2cccc(C(C)O)c2)nc2ccccc12` (stereo not given), the “Percent Effect” value (10 µM) is recorded as 95.47%.
As for `COC(=O)CCN1CCNC(=O)C1c1cccs1` (stereo not given), the “Percent Effect” value (50 µM) is listed as -1.577%.
Regarding `CCn1c(NCC2CCCO2)nc2c(C)nn(C)c2c1=O` (stereo not given), the “Percent Effect” value (10 µM) came to 22.67%.
Consider `Cc1cc(C2CCCN(CC(=O)Nc3nc4c(s3)CCC4)C2)n[nH]1` (stereo not given), for which the “Percent Effect” value (10 µM) was found to be 56.52%.
Consider `CC(=O)c1cccc(OCC(=O)Nc2cc(C)on2)c1`, for which the “Percent Effect” value (50 µM) was 98.67%.
Turning to `Cc1cc(C(=O)N2CCN(c3nc4c(C(C)C)cccc4s3)CC2)no1`, under “10 µM”, the “Percent Effect” value was found to be 14.68%.
On to `Cc1cc(NCCO)nc(N2CCN(C)CC2)c1C#N`, for which, for the setting “10 µM”, the “Percent Effect” value is on record as -10.98%.
Take `CN(Cc1cnccn1)C(=O)c1ccc(CSc2nnc[nH]2)o1`: the “Percent Effect” value (10 µM) is given as -8.183%.
Same read-out and setting: for `CN(C)CCNC(=O)c1cc(-c2cnc(N3CCCC3)nc2)cn1C.O=C(O)C(F)(F)F` the value was 16.58%.
On to `Cc1cc(CN)sc1C`, for which the “Percent Effect” value (50 µM) is 12.43%.
Consider `CCCNC(=O)N1CCN(CCC)CC1`, for which, for the setting “50 µM”, the “Percent Effect” value was -47.68%.
The same measure, in the same setting: for `O=S(=O)(CCN1CCCC1)c1ccc(Cl)cc1` the value was 0.9615%.
As for `COc1ccc(N2CCCN(CC(=O)N3CCNC(=O)C3)CC2)cc1`, where the note is “10 µM”, the “Percent Effect” value is given as -0.2401%.
With `CC(NC(=O)C1CCNCC1)c1cccc(F)c1` (stereo not given), where the note is “50 µM”, the “Percent Effect” value is recorded as 17.33%.
As for `CC(=O)Nc1cc(S(=O)(=O)NCCN(C)C)ccc1C`, the “Percent Effect” value (50 µM) is 12.19%.
With `CC(NC(=O)c1ccc(Cl)cc1)c1nnc(SCC(N)=O)n1C` (stereo not given), for the setting “10 µM”, the “Percent Effect” value is on record as 10.17%.
Regarding `NC1CN(S(=O)(=O)c2ccc3c(c2)OCCO3)C1`, the “Percent Effect” value (50 µM) came out at 61.03%.
In the case of `CCC1=NC(SCC(=O)c2ccc(Cl)cc2)c2cc(CC)sc2N1` (stereo not given), the “Percent Effect” value (10 µM) stood at 23.77%.
Regarding `COCc1ccc(C(=O)N2CCC(Oc3ccccc3)(C(=O)O)CC2)o1`, for the setting “10 µM”, the “Percent Effect” value is reported as 0.5821%.
Turning to `CCn1ncnc1CN1CCC2(CCN(C)C2)CC1`, for the setting “50 µM”, the “Percent Effect” value is on record as 28.33%.
The same measure, in the same setting: the value for `CCC(N)c1cnn(CC)c1` (stereo not given) was -19.44%.
In the case of `CCCNC(=O)c1cc(-c2cnc(N3CCCC3)nc2)cn1C`, the “Percent Effect” value (10 µM) amounted to 59.81%.
With `CCCNS(=O)(=O)c1cc2c3c(c1)c(C)cc(=O)n3CCC2`, the “Percent Effect” value (10 µM) is -12.19%.
For the molecule `CCc1nnsc1C(=O)N1CCc2sccc2C1`, the “Percent Effect” value (50 µM) is on record as -20.28%.
Same read-out and setting: the value for `Cc1n[nH]/c(=N\C(=O)c2csc(NC3CC3)n2)s1` was 37.81%; that for `CCNC(=O)CNc1noc(C(C)(C)C)n1` was -18.17%.
For `NCCS(=O)(=O)NCc1ccccc1`, the “Percent Effect” value (50 µM) is listed as -6.39%.
Still for that read-out and setting: for `CC(=O)N(C)C1CCNCC1` the value was -2.944%; for `COc1ncccc1CNC(=O)NC1CCS(=O)(=O)C1` (stereo not given), -1.32%; for `CCC(=O)NC1CCCc2nc(N(C)C)ncc21` (stereo not given), 69.08%.
Same read-out and setting: for `COc1cc(Br)c(CN)cc1OC` the value was 44.43%; for `NC(=O)CCN1C(=O)CCC1=O`, 1.954%; for `CCCC(C)C(=O)N1CCOCC1` (stereo not given), -3.427%.
On to `NC(=O)N1CCCCCC1C1CCNCC1` (stereo not given), for which the “Percent Effect” value (50 µM) is 99.53%.
Same read-out and setting: for `CCOC(=O)N1CCN(C(=O)c2onc(C)c2Cl)CC1` the value was 1.461%; for `COc1ccc(CN(C)C(=O)C2CC2)cc1F`, 5.333%; for `NC(=O)NCC1CCCN1` (stereo not given), 26.88%.
Turning to `CCn1c(NCc2ccccn2)nc2c(C)nn(C)c2c1=O`, the “Percent Effect” value (10 µM) came to 61.62%.
Consider `CC(C)S(=O)(=O)N1CCN(C(=O)c2cnn(C)c2Cl)CC1`, for which the “Percent Effect” value (10 µM) was determined as 63.23%.
The same measure, in the same setting: for `OCCN(CCO)Cc1ccc(Br)c2cccnc12` the value was 9.5%; for `c1ccc(-c2ncn(CCCN3CCOCC3)c2-c2ccncc2)cc1`, 36.16%; for `O=C(NCCCN1CCOCC1)c1ccc(-n2ccc3ccccc32)s1`, 19.43%.
